Laboratory results as given in PubChem BioAssay AID1159580 (chemical genetic matrix, 2015).
Among all 5,500 compounds or so, about 2,000 (36%) were called active. Another 18% or so got no clear call; they are omitted. No stated cut-off is given here; in the data, active means normalized growth mostly below about 0.91 (no sharp cut-off); inconclusive means no clear call, values can overlap the other calls; inactive means mostly above about 0.92. Some of the results follow.

Test: chemical genetic growth profiling, strain panel (AID 1159580);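 further: tested at 20 µM; growth read once vehicle control cultures reached saturation at 30 °C; 1 = growth at the plate median or of vehicle wells; lower values mean less growth of the strain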
Details: growth OD

Measured: normalized growth

C[C@]12C=CC(=O)C=C1CCC1C2C(=O)C[C@@]2(C)C1CC[C@]2(O)C(=O)CO (stereo partly specified)
inactive: S. cerevisiae deletion strains, locus YJR075W, strain HOC1, active compounds read low 0.985 | S. cerevisiae deletion strains, locus YKL009W, strain mrt4, active compounds read low 0.979 | S. cerevisiae deletion strains, locus YKL068W, active compounds read low 0.989 | S. cerevisiae deletion strains, locus YKL085W, strain MDH1 (second series), active compounds read low 0.998 | S. cerevisiae deletion strains, locus YKL085W, strain MDH1, active compounds read low 0.998 | S. cerevisiae deletion strains, locus YKL160W, strain elf1, active compounds read low 0.97 | S. cerevisiae deletion strains, locus YKL190W, strain CNB1, active compounds read low 0.989 | S. cerevisiae deletion strains, locus YKR001C, strain vps1, active compounds read low 0.995 | S. cerevisiae deletion strains, locus YKR026C, strain gcn3, active compounds read low 0.997 | S. cerevisiae deletion strains, locus YKR091W, strain srl3, active compounds read low 0.997 | S. cerevisiae deletion strains, locus YLL001W, strain dnm1, active compounds read low 0.955 | S. cerevisiae deletion strains, locus YLL026W, active compounds read low 0.986 | S. cerevisiae deletion strains, locus YLL041C, strain sdh2, active compounds read low 0.994 | S. cerevisiae deletion strains, locus YLR027C, strain aat2, active compounds read low 0.978 | S. cerevisiae deletion strains, locus YLR039C, strain RIC1, active compounds read low 0.993 | S. cerevisiae deletion strains, locus YLR058C, strain SHM2, active compounds read low 0.978 | S. cerevisiae deletion strains, locus YLR102C, strain apc9, active compounds read low 0.99 | S. cerevisiae deletion strains, locus YLR113W, strain HOG1, active compounds read low 1.03 | S. cerevisiae deletion strains, locus YLR221C, strain rsa3, active compounds read low 1.01 | S. cerevisiae deletion strains, locus YLR258W, strain gsy2, active compounds read low 1.02 | S. cerevisiae deletion strains, locus YLR262C, strain YPT6 (second series), active compounds read low 0.986 | S. cerevisiae deletion strains, locus YLR262C, strain YPT6, active compounds read low 0.968 | S. cerevisiae deletion strains, locus YLR268W, strain sec22, active compounds read low 1.05 | S. cerevisiae deletion strains, locus YLR320W, strain mms22, active compounds read low 0.985 | S. cerevisiae deletion strains, locus YLR330W, strain CHS5, active compounds read low 0.998 | S. cerevisiae deletion strains, locus YLR342W, strain FKS1 (second series), active compounds read low 1.01 | S. cerevisiae deletion strains, locus YLR342W, strain FKS1, active compounds read low 0.978 | S. cerevisiae deletion strains, locus YLR357W, strain rsc2, active compounds read low 0.992 | S. cerevisiae deletion strains, locus YLR370C, strain arc18, active compounds read low 0.994 | S. cerevisiae deletion strains, locus YLR371W, strain rom2, active compounds read low 0.974 | S. cerevisiae deletion strains, locus YLR384C, strain iki3, active compounds read low 0.985 | S. cerevisiae deletion strains, locus YLR418C, strain cdc73, active compounds read low 0.985 | S. cerevisiae deletion strains, locus YML016C, strain PPZ1, active compounds read low 0.991 | S. cerevisiae deletion strains, locus YML032C, strain rad52, active compounds read low 1.01 | S. cerevisiae deletion strains, locus YML120C, strain ndi1, active compounds read low 0.986 | S. cerevisiae deletion strains, locus YML124C, strain tub3, active compounds read low 0.983 | S. cerevisiae deletion strains, locus YMR058W, strain fet3, active compounds read low 0.996 | S. cerevisiae deletion strains, locus YMR078C, strain ctf18, active compounds read low 0.979 | S. cerevisiae deletion strains, locus YMR125W, strain sto1, active compounds read low 0.987 | S. cerevisiae deletion strains, locus YMR129W, active compounds read low 1 | S. cerevisiae deletion strains, locus YMR205C, strain PFK2, active compounds read low 0.988 | S. cerevisiae deletion strains, locus YMR223W, strain ubp8, active compounds read low 0.963 | S. cerevisiae deletion strains, locus YMR231W, strain pep5, active compounds read low 1.02 | S. cerevisiae deletion strains, locus YMR263W, strain SAP30, active compounds read low 0.992 | S. cerevisiae deletion strains, locus YMR307W, strain GAS1, active compounds read low 0.991 | S. cerevisiae deletion strains, locus YNL067W, strain RPL9B, active compounds read low 0.992 | S. cerevisiae deletion strains, locus YNL071W, strain lat1, active compounds read low 1.01 | S. cerevisiae deletion strains, locus YNL153C, strain GIM3, active compounds read low 0.99 | S. cerevisiae deletion strains, locus YNL183C, strain NPR1, active compounds read low 0.986 | S. cerevisiae deletion strains, locus YNL209W, strain ssb2, active compounds read low 1.01 | S. cerevisiae deletion strains, locus YNL233W, strain BNI4, active compounds read low 0.997 | S. cerevisiae deletion strains, locus YNL248C, strain rpa49, active compounds read low 1 | S. cerevisiae deletion strains, locus YNL250W, strain rad50, active compounds read low 0.981 | S. cerevisiae deletion strains, locus YNL271C, strain bni1, active compounds read low 0.999 | S. cerevisiae deletion strains, locus YNL298W, strain CLA4, active compounds read low 0.982 | S. cerevisiae deletion strains, locus YNL307C, strain MCK1, active compounds read low 0.998 | S. cerevisiae deletion strains, locus YNL322C, strain KRE1 (second series), active compounds read low 0.998 | S. cerevisiae deletion strains, locus YNL322C, strain KRE1, active compounds read low 0.994 | S. cerevisiae deletion strains, locus YNR049C, strain mso1, active compounds read low 0.999 | S. cerevisiae deletion strains, locus YNR052C, strain pop2, active compounds read low 0.995 | S. cerevisiae deletion strains, locus YOL006C, strain TOP1, active compounds read low 0.938 | S. cerevisiae deletion strains, locus YOL012C, strain htz1 0.891 | S. cerevisiae deletion strains, locus YOL147C, strain pex11, active compounds read low 0.999 | S. cerevisiae deletion strains, locus YOR001W, strain rrp6, active compounds read low 0.976 | S. cerevisiae deletion strains, locus YOR061W, strain CKA2, active compounds read low 0.963 | S. cerevisiae deletion strains, locus YOR069W, strain VPS5, active compounds read low 0.997 | S. cerevisiae deletion strains, locus YOR070C, strain gyp1, active compounds read low 1.01 | S. cerevisiae deletion strains, locus YOR080W, strain dia2, active compounds read low 0.992 | S. cerevisiae deletion strains, locus YOR083W, strain WHI5, active compounds read low 0.964 | S. cerevisiae deletion strains, locus YOR106W, strain vam3, active compounds read low 0.993 | S. cerevisiae deletion strains, locus YOR136W, strain idh2, active compounds read low 0.982 | S. cerevisiae deletion strains, locus YOR144C, strain elg1, active compounds read low 0.985 | S. cerevisiae deletion strains, locus YOR184W, strain ser1, active compounds read low 0.973 | S. cerevisiae deletion strains, locus YOR231W, strain MKK1, active compounds read low 1.01 | S. cerevisiae deletion strains, locus YOR265W, strain rbl2, active compounds read low 0.993 | S. cerevisiae deletion strains, locus YOR270C, strain vph1, active compounds read low 1.02 | S. cerevisiae deletion strains, locus YOR290C, strain snf2, active compounds read low 1.03 | S. cerevisiae deletion strains, locus YOR316C, strain cot1, active compounds read low 0.985 | S. cerevisiae deletion strains, locus YPL051W, strain arl3, active compounds read low 0.989 | S. cerevisiae deletion strains, locus YPL055C, strain LGE1, active compounds read low 0.94 | S. cerevisiae deletion strains, locus YPL078C, strain atp4, active compounds read low 0.955 | S. cerevisiae deletion strains, locus YPL106C, strain sse1, active compounds read low 1.01 | S. cerevisiae deletion strains, locus YPL240C, strain hsp82, active compounds read low 0.987 | S. cerevisiae deletion strains, locus YPL241C, strain CIN2, active compounds read low 0.997 | S. cerevisiae deletion strains, locus YPL256C, strain CLN2, active compounds read low 1.05 | S. cerevisiae deletion strains, locus YPR119W, strain clb2, active compounds read low 0.982 | S. cerevisiae deletion strains, locus YPR141C, strain kar3, active compounds read low 0.98 | S. cerevisiae deletion strains, locus YPR163C, strain tif3, active compounds read low 0.986 | S. cerevisiae deletion strains, locus YPR167C, strain met16, active compounds read low 0.996 | S. cerevisiae deletion strains, strain wtn01, active compounds read low 0.992 | S. cerevisiae strains, strain wild type, active compounds read low 0.986
